Compound activity: PubChem, National Center for Advancing Translational Sciences (NCATS)
Rows were chosen to be rich in hits. Some 8% of all compounds tested hit in one or more screens of this group.
Lassa entry inh: inhibitors of Lassa virus binding or cell entry. 300,000 compounds, 1.2% hits. Potency, µM (titrated, usually from 37.9 µM), for the others: top-dose activity change, negative = inhibition, usual class: inhibitors. Lassa virus pseudotype entry inhibition, cell reporter. AID 540256; calls by dose curve; tested in HEK293 cells; also: potency is read from the fitted curve at half-maximal effect; % is scaled to controls: 0 for no effect and ±100 for the full control effect; nearly all actives have a fitted effect of over 50% in size
SARS PLpro yeast: SARS-CoV PLP inhibition in yeast | S. cerevisiae expressing SARS-CoV PLpro, growth rescue | Potency, µM (top dose mostly 32.9 µM), without a hit: at the top dose activity, positive = growth rescue, actives largely listed as activators | 330,000 compounds, 0.19% hits | AID 485353; calls by dose curve; also: potency is read from the fitted curve at half-maximal effect; 0% is about no effect; nearly all actives have a fitted effect of over 55% in size
HCMV antiviral: inhibitors of human cytomegalovirus; HFF cells, HCMV-luciferase reporter, 72 h; active compounds read low; activity change, negative = inhibition, % at 57.5 µM; 410,000 compounds, 4.5% hits; AID 1259415; in the data active = activity change below about -60%; inconclusive = no clear call, values can overlap the other calls; inactive = above about -39%; also: % is scaled to controls: 0 for no effect and ±100 for the full control effect
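Luciferase read-out from HCMV-luciferase-infected HFFs (MOI 1 PFU/cell) 72 h post infection at 37C; compounds added after 16 h cell attachment; activity normalized between buffer-only basal and Salinomycin (10uM) inhibitor controls.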
HCV inhibitor: HCV inhibition; 340,000 compounds, 3.4% hits; Huh7.5.1 HCVcc-Cre infection, luciferase reporter, 44 h; Potency, µM (series often up to 41.8 µM), without a hit: at the top dose activity change, negative = inhibition, usual class: inhibitors; active = well fitted inhibition curve with a large enough effect; inconclusive = small, poorly fitted or top-dose-only effect, or another doubt; inactive = no such curve, though single readings can be large or run the other way; also: potency is read from the fitted curve at half-maximal effect; % is scaled to controls: 0 for no effect and ±100 for the full control effect
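A cell-based infection assay in which seeded cells (1,000 per well) receive test compound after 4 h, are inoculated with HCVcc-Cre at approximately 0.5 moi, and are incubated 44 h before luminescence detection.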
MARV entry inh: inhibitors of Marburg virus binding or cell entry | Marburg virus pseudotyped entry inhibition, cell reporter | Potency, µM (titrated, usually from 37.8 µM), for inactives: at the top dose activity change, negative = inhibition, actives largely listed as inhibitors | 300,000 compounds, 1.8% hits; calls by dose curve; tested in HEK293 cells; also: potency is read from the fitted curve at half-maximal effect; % is scaled to controls: 0 for no effect and ±100 for the full control effect
FMDV antiviral: antivirals against foot and mouth disease virus. Potency, µM (doses to about 57.9 µM), without a hit: at the highest dose activity change, negative = inhibition, usual class: inhibitors. AID 1159524. FMDV antiviral cell-based qHTS. 410,000 compounds, 1.2% hits; calls by dose curve; tested in HEK293T cells; also: read-out not given here; potency is read from the fitted curve at half-maximal effect; % is scaled to controls: 0 for no effect and ±100 for the full control effect; nearly all actives have a fitted effect of over 45% in size
The depositor's hits bear a star; ? = inconclusive; . = not tested or not shown; [ ] = dose if it differs, or a comment.

SMILES	Lassa entry inh	SARS PLpro yeast	HCMV antiviral	HCV inhibitor	MARV entry inh	FMDV antiviral
CCOc1ccc(NC(=O)NC(C)c2c(-n3cccc3)sc3c2CCN(CC)C3)cc1 (centres undefined)	11.9%[46.1 µM]	.	-79.3*	.	.	10.4%
CC1CCN(S(=O)(=O)N2CCC(C(=O)NCc3ccccc3Cl)CC2)CC1	-11.4%[46.1 µM]	.	-5.6	.	.	-17.7%
NC(=S)NN=Cc1nccc2c(C(F)(F)C(F)(F)C(F)(F)F)cccc12	.	.	-98.7*	.	.	-7.9%
O=c1c2c3c(sc2n(CCN2CCOCC2)c(=O)n1Cc1ccco1)CCCCC3	?	0.5%	-95.5*	10µM*	?	-24.4%
O=C1CCN(Cc2ccccc2)CCN1CCOc1ccccc1	.	2.3%	-77.0*	?	.	10.3%
COc1ccc(-c2cc(C(=O)N3CCOCC3)no2)cc1	?	-4.4%	9.4	-8.3%	?	-35.0%
Cc1nnc(-c2ccccc2)c(=O)n1/N=C/c1c(O)ccc2ccccc12	?	3.16µM*	-98.7*	?	?	-5.1%
CCCCn1c(=N)n(CC(O)COc2ccccc2)c2ccccc21 (centres undefined)	?	3.8%	14.0	?	?	?
COc1cccc(NC(=O)c2ccc(CN3CCN(c4ccccc4)CC3)cc2)c1	?	-11.4%	-67.3*	14.1µM*	5.8µM*	?
Cc1cccc(/C=N/Nc2ccc3ccccc3n2)c1	.	-1.6%	-30.5	?	.	6.31µM*
COc1ccc(OC)c2sc(N(CCN(C)C)C(=O)/C=C/c3cccs3)nc12	?	-3.0%	-84.8*	?	?	-20.0%
COC(=O)c1ccc(/C=C/c2nc3ccccc3c(=O)[nH]2)cc1	?	-0.2%	-5.3	15.9%	?	18.3%
CN(C)c1ccc(C=Nc2ccccc2)cc1	?	-1.2%	3.9	2.1%	26.5%	.
COc1ccc(C)cc1NC(=O)CSc1nc(=O)n(Cc2ccncc2)c2c1CCC2	4.9%[46.1 µM]	.	-103.1*	.	.	0.0%
O=[N+]([O-])c1ccc(N2CCN(Cc3ccccc3)CC2)s1	0.9%[46.1 µM]	-0.2%	-8.9	-16.7%	15.7%[46.1 µM]	-16.5%
CCCCC[C@@H](C)N1C[C@@H](COCc2ccccc2)Oc2cc(N3CC[C@H](N(C)C)C3)ccc2S1(=O)=O	.	.	-63.3*	.	.	-8.4%
O=C(NCCN1CCOCC1)c1cc(-c2ccc(F)cc2)nc2ccccc12	?	-2.8%	-22.5	-1.5%	22.2%	-6.3%
CCOC(=O)c1ccc(N2CCN(c3ccccc3F)CC2)c(NC(=O)Nc2ccc(Cl)c(Cl)c2)c1	?	.	-22.9	.	.	25.1µM*
COc1ccnc(Oc2ccccc2)c1C(=O)N/C=N/OCc1ccccc1	-7.8%[46.1 µM]	0.9%	-17.3	-4.0%	?	-17.3%
CCCCCCCCCCCCCCCC(=O)N[C@@H](COP(=O)(O)O)C(=O)O	.	.	.	.	.	12.4%[6.7 µM]
Cc1ccc(S(=O)(=O)N2CCOCC2)cc1NC(=O)COC(=O)c1ccc(Br)cc1	0.9%	-0.3%	-39.5	18.6%	0.2%	2.7%
CC(=O)N1CCC(O)(c2cccc(C(F)(F)F)c2)CC1	0.5%	1.8%	-6.6	1.8%	-8.8%	.
Cc1ccc(NS(=O)(=O)c2cc(C(=O)Nc3cccc([N+](=O)[O-])c3)ccc2C)cc1	18.4µM*	?	-39.3	?	?	36.3%
O=C(Nc1ccc(Cl)c([N+](=O)[O-])c1)Nc1nc2ccccc2s1	.	0.7%	.	.	.	.
CCOc1ccc(N(C)S(=O)(=O)c2c(C(=O)N3CCC(C)CC3)c(C)n(C)c2C)cc1	?	.	?	.	.	11.8%
SMILES	Lassa entry inh	SARS PLpro yeast	HCMV antiviral	HCV inhibitor	MARV entry inh	FMDV antiviral
C=CCn1cc(CN2CCC(C(=O)Nc3cccc(-c4cccc(Cl)c4)c3)CC2)c(C)n1	.	-0.1%	-38.7	5.01µM*	.	?
CCn1c(CNC(=O)c2ccc(OC)cc2)nnc1SCC(=O)Nc1ccc(F)cc1	6.8%[46.1 µM]	.	11.4	.	?	0.0%
N#C/C(=C/c1ccc(N2CCOCC2)o1)c1nc2ccccc2[nH]1	?	-10.6%	107.3	-31.4%	?	-60.9%
CN1C(=O)C2=NC=NC2N(C)C1=O (centres undefined)	.	.	.	.	5.5%	.
CC1=CC(C)(C)N(S(=O)(=O)c2ccc(C)cc2)c2cc(C)ccc21	?	-29.0%	-84.7*	?	2.59µM*	.
CC(=O)C1=C(C)N(CC#C[Si](C)(C)C)C(=O)N(C(C)=O)C1c1ccccc1 (centres undefined)	?	.	.	.	-11.8%[14.2 µM]	.
Cc1noc(/C=C/N(C)C)c1S(=O)(=O)N1CCN(c2ccc(F)cc2)CC1	.	-5.7%	-62.1*	-6.8%	.	-10.2%
Cc1cccc(-n2ncc3c(Nc4ccc(Oc5ccc(Cl)cc5)cc4)ncnc32)c1	-4.0%[46.1 µM]	.	?	.	.	-12.7%
CC(=O)Nc1cccc(NC(=O)CSc2ncc(C(=O)Nc3ccc(F)cc3)c(=O)n2C)c1	-25.7%	0.6%	3.7	-3.6%	?	?
O=C(c1cccs1)N1CCCc2cc(NS(=O)(=O)c3ccc(F)cc3)ccc21	?	.	-10.9	.	.	-18.8%
COCC(=O)Nc1cc(C(=O)NC2Cc3ccccc3C2)cc2nc(-c3cccnc3)n(C)c12	.	.	.	.	.	4.1%
CCOc1ccc(NC(=O)CN(C)C(=O)c2ccccc2OCc2cccc(C)c2)cc1OCC	?	3.0%	0.0	10µM*	?	-23.7%
O=[N+]([O-])c1cc(Cl)c(O)c2ncccc12	?	-24.9%	-97.5*	-14.8%	?	-29.9%
Cc1nc([N+](=O)[O-])c(Br)n1CC(=O)c1ccc(Br)cc1	-2.0%	-32.9%	-16.0	?	?	12.6µM*
CCOCCCNC(=O)C(c1ccc(C)cc1)N(Cc1cccs1)C(=O)c1ccccc1O (centres undefined)	11.2µM*	-4.2%	-38.1	2.1%	?	53.8%
COCCN1CCN(C(=O)c2cnn(-c3nccc(-c4ccccc4F)n3)c2-c2ccco2)CC1	.	.	.	.	.	0.0%
Cc1ccc(SCc2nc(-c3ccc(C(=O)Nc4cc(C)ccc4C)cc3)oc2C)cc1	?	.	-6.5	.	.	0.0%
Cc1cc(NC(=O)OC2CCCCC2)ccc1[N+](=O)[O-]	?	-3.9%	50.1	?	10µM*	30.3%
Nc1ccn(C2OC(CO)C(O)C2F)c(=O)n1 (centres undefined)	.	.	-81.6*	.	.	-19.9%
Oc1cc(-c2nc3ccccc3s2)cc2c1OCCN(Cc1cn[nH]c1-c1ccc(Cl)cc1)C2	.	.	.	.	.	10.3%
Cc1nc(NCc2ccco2)c2c3c(sc2n1)CCC3	-2.9%	-8.9%	-70.3*	-15.1%	?	?
CCN(C(=O)CSc1nc2n[nH]c(C)c2c(=N)n1-c1cccc(OC)c1)c1cccc(C)c1	-31.0%[46.1 µM]	.	-20.9	.	.	?
Cc1ccc(OCC(=O)Nc2ccc3nc(SCC(=O)N4CCCC4)sc3c2)cc1C	0.9%[46.1 µM]	.	-16.3	.	-2.1%[46.1 µM]	?
O=C(NCc1ccccc1)C1=C[C@@H](c2csc3ccccc23)C[C@@H](OCCCCO)O1	.	-3.8%	-97.1*	-20.3%[8.37 µM]	.	28.7%
